The campaign covered roughly 300,000 compounds. About 2,700 (0.9%) were called active. The sample holds actives, similar compounds and a random draw of the others, so the mix is not that of the screen. A number with no mark means an inactive call.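 The calls were made as follows: active = mean inhibition of at least 30% with at least half of replicates also reaching 30%; inconclusive = no clear call, values can overlap the other calls; inactive = the rest.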
Biological target: Golgi-associated PDZ and coiled-coil motif-containing protein (Homo sapiens) (UniProt Q9HD26)
Experiment: blockade of CAL PDZ-reporter peptide interaction – biochemical, fluorescence polarization, untagged CAL PDZ, HTS, primary screen (AID 602252);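 also: 0% = DMSO neutral control and 100% = excess unlabeled competitor peptide PRC23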
Conditions: purified CAL PDZ, TMR-peptide fluorescence polarization, 1 h; at 24.9 µM; active compounds read high

SMILES	inhibition
CC(Oc1ccc2c(-c3ccccc3)cc(=O)oc2c1)C(=O)NC(Cc1c[nH]c2ccccc12)C(=O)O (stereo not given)	1.66%
COc1ccc(S(=O)(=O)N2CCOCC2)cc1NC(=O)c1ccc(OCC(C)C)c(OC)c1	-4%
N#C/C(=C(/O)COc1cccc2ccccc12)c1nc2ccccc2[nH]1	-1.44%
Nc1ncnc2c1ncn2[C@@H]1O[C@H](CNS(=O)(=O)c2ccc(-c3ccno3)s2)[C@@H](O)[C@H]1O	-0.947%
COc1cccc2oc(CCc3ccccc3)cc(=O)c12	-0.506%
COc1ccc(Nc2ncnc3ccc(Br)cc23)c(OC)c1	-10.3%
O=C(Nc1ccc2ccccc2c1[N+](=O)[O-])c1ccccc1	0.89%
CC(=O)Oc1ccc(OC(C)=O)c2c1C1C=CC2CC1	3.2%
O=C(COc1ccc(/C=N/NC(=O)c2ccc(O)cc2)cc1)Nc1ccc([N+](=O)[O-])cc1	-1.35%
COc1ccc(CNC(=O)COc2ccccc2C(=O)c2cnn(-c3ccccc3)c2)cc1OC	-9.89%
O=C(c1cc(COc2cccc(C(F)(F)F)c2)on1)N1CCSCC1	-4.68%
O=C(N/N=C1\CCSC1)c1cc(Cl)ccc1O	39.8% (active)
CCCCc1nnc(NC(=O)CS(=O)(=O)Cc2ccccc2)s1	30.2% (active)
CC(=O)Nc1ccc(S(=O)(=O)NCCC(=O)N2CCN(c3ccccc3Cl)CC2)cc1	-2.76%
COc1cccc(CNC(=O)CCC2CCCN(Cc3ccc(OC(F)F)cc3)C2)c1 (stereo not given)	7.33%
CCCCCCCCNS(=O)(=O)CCNC1CCCCC1	0.068%
O=C(NNC(=O)c1ccccc1O)c1ccccc1O	-3.61%
Cc1ccc(NC(=O)c2ccc(Cl)nc2)cc1S(=O)(=O)N1CCOCC1	-1.23%
COc1cc(OC)cc(-c2nnc(N(C)C(=O)c3ccncc3)s2)c1	-5.84%
CN(CCc1ccccc1)C(=O)c1cccc(NC(=O)Cc2cccc(NC(=O)C3CCCN(C(=O)C4CCC4)C3)c2)c1 (stereo not given)	-1.08%
Cc1ccccc1NC(=O)NC1(C(=O)N2CCCC2)CCCCC1	-0.684%
O=[N+]([O-])c1ccc(COc2ccccc2CN2CCOCC2)cc1	0.702%
CCOC(=O)c1sc2nc(C)[nH]c(=O)c2c1C	-5.61%
COc1ccc(Cl)cc1NC(=O)C1CC(=O)N(c2ccc(F)cc2)C1 (stereo not given)	-7.15%
O=C(O)C(=Cc1ccccc1[N+](=O)[O-])c1ccccc1	-1.54%
N#CC1(Nc2ccc(-c3ccc(Cl)cc3)cc2)CCCC1	-1.39%
CCCCN1CC(CO)Oc2cccc(F)c2S1(=O)=O (stereo not given)	-3.69%
COc1ccccc1N(CC(=O)N1CCCCC1)S(=O)(=O)c1ccccc1	-3.76%

SMILES	inhibition
O=C(Nc1ccc(S(=O)(=O)N2CCOCC2)cc1)C1CCN(S(=O)(=O)c2ccc(Cl)cc2)CC1	-10.9%
COc1ccc(C(=O)NCC(=O)N/N=C/c2ccc([N+](=O)[O-])s2)cc1OC	1.89%
O=C(NCCN1CCOC1=O)C1CCC(=O)N(CCc2ccc(Cl)cc2)C1 (stereo not given)	-3.91%
CC(C)(C)c1nnc2sc(SCC(O)=C(C#N)c3nc4ccccc4[nH]3)nn2c1=O	43.7% (active)
Cc1ccc(NC(=O)c2cccc(S(=O)(=O)N3CCCc4ccccc43)c2)nc1	44.8% (active)
Cc1ccc(S(=O)(=O)N2CCN(C(=O)COC(=O)/C=C/c3cccc(Cl)c3)CC2)c(C)c1	-0.868%
CNN/C(N=Cc1ccc([N+](=O)[O-])s1)=N\S(=O)(=O)c1cc(C)c(Cl)cc1SCc1ccccc1	66.8% (active)
O=C(Nc1cc(S(=O)(=O)Nc2ccc(Cl)cc2)ccc1O)c1ccc(F)cc1F	-2.45%
CCOC(=O)c1sc(NC(=O)c2cc(S(=O)(=O)N3CCOCC3)ccc2C)nc1C	-2.78%
COc1ccc(CC(=O)Nc2nc(-c3ccc(F)c(F)c3)cs2)cc1OC	-3.84%
COc1cc(OC)c(C(=O)NCc2ccc3c(c2)OCO3)cc1OC	81% (active)
COc1cccc(CC(=O)Nc2nc(-c3ccc(OC)c(OC)c3)cs2)c1	-0.162%
COc1cccc(CNC(=O)CCC2CCCN(C(=O)c3ccoc3C)C2)c1 (stereo not given)	56.3% (active)
O=C(Nc1nnc(CCc2ccccc2)s1)C1CCCO1 (stereo not given)	32% (active)
CCOC(=O)c1c(NC(=S)NC(=O)c2ccco2)sc2c1CCCC2	58.9% (active)
Cc1cc(S(=O)(=O)NCc2ccccn2)c(Cl)cc1Cl	-2.31%
CN(c1ccccc1)S(=O)(=O)c1ccc(C(=O)N2CCN(c3ccccc3Cl)CC2)cc1	-2.37%
COc1ccc(C(=O)NCc2nnc(SCC(=O)Nc3cccc(OC)c3)o2)cc1	-4.41%
C=CCC[C@@H](Cc1ccc(F)cc1)C(=O)OC[C@@H](C)NC(=O)[C@H](CC=C)CC(=O)N(CCO)Cc1ccccc1	3.24%
COc1ccccc1-n1nnnc1SCC(=O)NC(=O)Cc1ccccc1	0.182%
COc1ccc2oc(N)nc2c1	-0.189%
O=C(Nc1cccc(S(=O)(=O)N2CCOCC2)c1)C12CC3CC(CC(C3)C1)C2	-2.14%
O=C(NC(=S)Nc1ccc(NC(=O)c2cccs2)cc1)c1ccc([N+](=O)[O-])cc1	-2.58%
Cn1c(CCC(=O)Nc2ccccc2F)nnc1SCC(=O)Nc1ccccc1Cl	63.9% (active)
CC(C)OC(=O)c1c(NC(=O)c2ccco2)sc2c1CCCC2	-1.93%
CC1(C)N=C(N)NC(Nc2ccc(Cl)cc2)=N1	46.4% (active)
CN(CCc1ccccc1)C(=O)c1cccc(NC(=O)Cc2ccc([N+](=O)[O-])cc2)c1	0.702%

Source: PubChem BioAssay AID602252 (Broad Institute, 2012)
